# High-throughput results: PubChem, National Center for Advancing Translational Sciences (NCATS)
# RECQ1 inh-1: inhibitors of human RECQ1 DNA helicase | P46063 | RECQ1 DNA unwinding, red fluorescence kinetic read | Potency, µM (titrated, usually from 57.3 µM), for inactives: top-dose activity, negative = inhibition, hits mostly inhibitors | 0.54% of 240,000 active | AID 2549;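 also: plate controls were vehicle for no effect and no enzyme for full effect; nearly all actives have a fitted effect of over 30% in size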
# Target sequence (P46063 whole entry, looked up): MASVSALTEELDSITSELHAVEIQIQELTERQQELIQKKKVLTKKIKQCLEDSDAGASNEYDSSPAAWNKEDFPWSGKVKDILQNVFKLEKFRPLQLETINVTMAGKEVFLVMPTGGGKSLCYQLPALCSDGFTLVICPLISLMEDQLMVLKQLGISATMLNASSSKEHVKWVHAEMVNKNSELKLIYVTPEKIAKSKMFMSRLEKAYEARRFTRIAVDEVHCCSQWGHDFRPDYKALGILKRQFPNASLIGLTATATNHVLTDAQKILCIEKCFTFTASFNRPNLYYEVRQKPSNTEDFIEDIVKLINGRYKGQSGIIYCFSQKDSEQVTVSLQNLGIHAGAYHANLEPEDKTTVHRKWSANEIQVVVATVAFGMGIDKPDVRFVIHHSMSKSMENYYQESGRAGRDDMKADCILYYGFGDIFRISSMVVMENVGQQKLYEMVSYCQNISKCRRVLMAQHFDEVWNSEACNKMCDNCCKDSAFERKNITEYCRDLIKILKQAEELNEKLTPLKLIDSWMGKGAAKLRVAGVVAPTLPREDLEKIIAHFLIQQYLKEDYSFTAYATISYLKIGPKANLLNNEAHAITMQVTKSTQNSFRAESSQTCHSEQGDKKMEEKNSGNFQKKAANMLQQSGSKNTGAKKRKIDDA
#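 RECQ1T1 50 nM; forked duplex (20 bp + 30-nt ss tails) 200 nM, ATP 2 mM final; pH 8.0, 2 mM MgCl2, 2.5 ug/ml poly(dI-dC); 15 min compound preincubation; discontinuous kinetic read over 2 h at RT.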
# TDP1 block: TDP1 (human) enzyme inhibition; recombinant TDP1, AlphaScreen DNA substrate cleavage; 0.28% of 350,000 active; Potency, µM (doses to about 130 µM), inactives show at the highest dose activity change, negative = inhibition, actives largely listed as inhibitors; Q9NUW8; also: nearly all actives have a fitted effect of over 40% in size
#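 Steps: enzyme plus compound, 15 min RT; add biotin/phosphotyrosine-FITC oligonucleotide (15 nM final), react 5 min; add donor/acceptor beads (10 ug/ml final), 10 min; read AlphaScreen. Tdp1 at 1 nM final.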
# LMNA splice mod: modulators of lamin A splicing | Potency, µM (highest dose often 46.1 µM), for the others: at the top dose ratio change, negative = inhibition, most hits filed as inhibitors | HeLa LMNA splicing GFP/RFP minigene ratio, 48 h | 0.01% of 200,000 active; active = well fitted inhibition curve with a large enough effect in the signal ratio, with a control signal flat, not every such curve was filed as active; inconclusive = small, poorly fitted or top-dose-only effect, or effect the other way, or a change in a side signal; the % refers to the signal ratio
#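 Read-out is the ratio of GFP to DsRed2 object intensity, acquired by 488 nm laser-scanning cytometry on HeLa lamin A-EGFP minigene reporter cells. Compound incubation 48 hrs at 37 °C in Opti-MEM with 2% FBS; DMSO 0.5% final.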
# BLM helicase inh: blocks DNA unwinding by human BLM helicase. recombinant BLM DNA unwinding, fluorescence dequenching. Potency, µM (titrated, usually from 56.1 µM), for the others: top-dose activity change, negative = inhibition, hits mostly inhibitors. 0.2% of 350,000 active;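 also: plate controls were vehicle for no effect and no enzyme for full effect; nearly all actives have a fitted effect of over 35% in size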
# APEX1 inh: blocks human APE1 abasic DNA cleavage | recombinant APE1, TAMRA/BHQ-2 abasic DNA cleavage fluorescence | P27695 | Potency, µM (series often up to 65.8 µM), without a hit: top-dose activity change, negative = inhibition, most hits filed as inhibitors | 0.35% of 350,000 active;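 also: plate controls were vehicle for no effect and reference inhibitor for full effect; nearly all actives have a fitted effect of over 55% in size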
#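 Step 1: APE1 (0.75 nM) with compound, 15 min RT. Step 2: add 50 nM fluorophore/quencher THF duplex. Step 3: three fluorescence reads 60 s apart (525/598 nm); read 3 minus read 1 = reaction progress.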
# KAT2A inh: GCN5L2 (KAT2A) acetyltransferase inhibition | Q92830 | Potency, µM (doses to about 58.9 µM), for inactives: at the top dose activity change, negative = inhibition, usual class: inhibitors | GCN5L2 HAT assay, ThioGlo1 CoA-SH fluorescence | 0.21% of 390,000 active
#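 Compounds, pin-transferred from DMSO stocks, meet 20nM GCN5L2 for 15 min before the reaction begins with H3(1-25) peptide (75uM) and acetyl-CoA (70uM). Thiol-reactive ThioGlo1 reports CoA release over 20 min at room temperature.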
# RECQ1 conf: confirmation of human RECQ1 helicase inhibitors; shares compounds with RECQ1 inh-1; RECQ1 helicase DNA unwinding, fluorescence; Potency, µM (top dose mostly 229 µM), for the others: at the highest dose activity change, negative = inhibition, hits mostly inhibitors; 28% of 610 active; also: nearly all actives have a fitted effect of over 45% in size
# ADP FP counter: ADP displacement flagged in RECQ1 inhibitor counter-screen. shares compounds with RECQ1 inh-1. ADP fluorescence polarization displacement counterscreen. Potency, µM (series often up to 228 µM), inactives show at the top dose activity change, negative = inhibition, actives largely listed as inhibitors. 27% of 530 active. AID 2711; also: nearly all actives have a fitted effect of over 45% in size
# RECQ1 inh-2: RECQ1 helicase inhibition confirmed, round 2; shares compounds with RECQ1 inh-1; recombinant RECQ1 DNA unwinding, red fluorescence; Potency, µM (titrated, usually from 119 µM), for inactives: top-dose activity, negative = inhibition, hits mostly inhibitors; 15% of 1,100 active; AID 504841; also: nearly all actives have a fitted effect of over 50% in size
# Starred values were filed as active, the others as inactive; i = inactive; ? = inconclusive; · = no result shown; [ ] = dose if it differs, or a comment. A selection: hits, their analogues and other compounds. The true share with any hit is near 0.9%. Unless noted, calls follow the shape of the dose curve; as a rule, active = well fitted curve in the direction sought with a large enough effect; inconclusive = small, poorly fitted or top-dose-only effect, or another doubt; inactive = no such curve, though single readings can be large; an effect the other way counts as inactive or inconclusive. Unless noted, % is scaled to controls: 0 for no effect and ±100 for the full control effect; potency is read from the fitted curve at half-maximal effect.
SMILES,RECQ1 inh-1,TDP1 block,LMNA splice mod,BLM helicase inh,APEX1 inh,KAT2A inh,RECQ1 inh-2,others
COc1cccc(Nc2sc(C(=O)c3ccc(F)cc3)c(N)c2C(=O)NCc2ccc(C)cc2)c1,·,9.3%,-9.3%[46 µM],-4.9%,·,-5.8%,·,
COc1ccc(-c2ccc(OC)c(C3C4C=CCCC4(C)C(=O)N3Cc3ccccc3)c2)cc1OC (configuration not stated),-12.5%,15.0%,·,-10.1%,7.7%,·,·,
CC(C)CNc1nc(C#N)nc(Nc2ccccc2)n1,-8.2%,6.2%,·,-11.1%,0.6%,·,·,
CC(C)c1onc(-c2c(Cl)cccc2Cl)c1COc1ccc(/C=C/c2cccc(C(=O)O)c2)c(Cl)c1,31.6µM*,-12.8%,·,31.6µM*,-4.5%,12.6µM*,35.5µM*,
Cc1ccc(C2=NN=C(NC(=O)CSc3nnc4c5ccccc5n(C)c4n3)SC2)cc1,11.2µM*,2.6%,?,-17.1%,14.9%,-14.1%,·,RECQ1 conf=-2.4%[114 µM]
O=[N+]([O-])c1ccccc1/C=N\Nc1nccs1,·,·,·,-0.1%,18.6%,-10.7%,·,
CC1=CC23C(=O)C(C=C(CO)[C@@H](O)[C@]2(O)[C@H]1O)[C@H]1[C@@H](C[C@H]3C)C1(C)C (some centres not stated),-9.3%,2.3%,·,-3.8%,-3.6%,-20.6%,·,
C[C@@H](Oc1ccc(Oc2cnc3ccc(Cl)cc3n2)cc1)C(=O)O,-0.5%,-8.5%[56.1 µM],?,·,-4.1%,·,·,
COc1ccc(C2Nc3ccccc3C(=O)N2Cc2ccccc2C)cc1COc1ccc(NC(C)=O)cc1 (configuration not stated),·,-2.2%,·,·,·,·,·,
CCc1ccc2[nH]c(=O)c(CN(Cc3cccs3)Cc3nnnn3Cc3ccccc3)cc2c1,·,2.4%,·,·,·,·,·,
Cc1ccc(NC(=O)c2c3c(nc4ccccc24)CCC3)cc1S(=O)(=O)N(C)C,?,-10.8%,·,-12.0%,?,-24.3%,?,
Nc1c(N2CCCC2)cc(Cl)c2nonc12,?,-4.9%,-18.6%,?,?,-11.6%,?,
COC(=O)c1cc(F)c(S(=O)(=O)N2CCN(S(=O)(=O)c3ccc4c(c3)OCCO4)CC2)cc1F,·,0.3%,·,·,·,·,·,
Nc1cccc2nc3ccccc3cc12,14.4%,-4.8%,?,208.4%,?,-3.5%,·,
O=C(CN1CCN(S(=O)(=O)c2ccc(Cl)cc2)CC1)c1ccc(O)c(O)c1,·,0.4%,·,-13.2%,-2.3%,?,·,
COc1ccc(C2C3=C(N=CN(CCN4CCOCC4)C3N)Oc3ccccc32)cc1OC (configuration not stated),·,2.6%,·,·,·,·,·,
O=C(COc1ccc([N+](=O)[O-])cc1)NCc1cccnc1,i,4.3%,8.0%,2.4%,3.3%,2.4%,·,
CCOc1ccc(OCCN2C(=O)c3ccccc3C2=O)cc1,·,3.4%,·,-3.7%,-15.6%,-18.3%,·,
CN(C)c1ccc(/C=C2/SC(=O)N(CCN=C3NS(=O)(=O)c4ccccc43)C2=O)cc1,4.9%,2.7%,?,-8.9%,2.7%,-19.4%,·,
O=C1/C(=C\c2ccc(O)c(O)c2)Oc2cc(O)ccc21,20µM*,16.7%,·,-7.9%,?,?,56.2µM*,
OCc1ccccc1N=c1ssnc1Cl,-7.6%,3.9%,11.1%,5.1%,27.0%,-26.8%,·,
CC[C@H](C)[C@H](NC(=O)CNC(=O)[C@H](CCCNC(=N)N)NC(=O)[C@H](CO)NC(=O)[C@H](C)NC(=O)[C@H](Cc1ccc(O)cc1)NC(=O)[C@H](Cc1c[nH]c2ccccc12)NC(=O)[C@H](C)NC(=O)[C@@H]1CCCN1C(=O)[C@H](CC(N)=O)NC(=O)[C@@H](NC(=O)[C@H](CC(=O)O)NC(=O)[C@@H]1CCCN1C(=O)[C@@H](N)[C@@H](C)O)[C@@H](C)CC)C(=O)N[C@@H](CCCNC(=N)N)C(=O)N1CCC[C@H]1C(=O)N[C@H](C(=O)NCC(=O)N[C@@H](CCCNC(=N)N)C(=O)N[C@@H](Cc1ccccc1)C(N)=O)C(C)C,-2.7%,10.8%,·,-11.8%,13.1%,0.0%,·,
COc1cccc(N2CCN(Cc3cc(=O)oc4cc(C)ccc34)CC2)c1,·,0.0%,·,-4.3%,·,-2.5%,·,
Cc1cc(NC(=O)CCSc2ccccc2)ccc1Br,3.55µM*,-6.9%,-7.9%,-8.7%,-3.1%,-12.6%,-13.0%,
Cc1nc2ccc(C(=O)N/N=C/c3cc([N+](=O)[O-])ccc3O)cc2[nH]1,i,5.5%,·,-9.6%,25.3%,-20.4%,·,
SMILES,RECQ1 inh-1,TDP1 block,LMNA splice mod,BLM helicase inh,APEX1 inh,KAT2A inh,RECQ1 inh-2,others
CC(=O)Cn1c2ccccc2n2nc(CCC(=O)O)c(=O)nc12,6.1%,2.7%,7.4%[46 µM],-7.0%,2.0%,-11.1%,·,
Cc1ccc(CSCC(Nc2ccc(C(=O)O)cc2[N+](=O)[O-])C(=O)O)cc1 (configuration not stated),19.1%,0.0%,6.3%,0.2%,11.5%,-8.2%,·,
Cc1ccc(NC(=O)N/C=C/c2ccco2)cc1,?,-13.2%,-1.9%,-0.5%,?,-17.1%,?,
O=C1CCN(CCc2ccccc2)CCN1C(CSc1ccc(Br)cc1)Cc1ccccc1 (configuration not stated),-11.3%,8.5%,·,-10.7%,-7.0%,·,·,
C[C@H](CCCC(C)(C)O)[C@H]1CC[C@H]2[C@@H]3CC=C4C[C@@H](O)CC[C@]4(C)[C@H]3CC[C@]12C,·,·,·,0.6%,·,-3.8%,·,
C=C1C(=O)O[C@H]2[C@H]1CC/C(C)=C\CC[C@@]1(C)O[C@@H]21,·,·,·,·,1.7%[21 µM],·,·,
O=[S+]1([O-])N=C(Oc2cccnc2)c2ccccc21,·,1.2%,·,·,·,·,·,
NNC(=S)Nc1ccc(S(=O)(=O)N2CCOCC2)cc1,-7.9%,8.2%,·,-5.1%,8.1%,?,·,
Cc1ccccc1-c1nccc(-n2ccnc2)n1,-6.2%,·,-8.8%,3.3%,3.3%,?,·,
C=CCNC(=O)c1cc2c(=O)c3ccccc3oc2nc1C,28.2µM*,2.7%,·,-1.4%,-11.8%,1.7%,-9.9%,
